Nine compounds from PubChem BioAssay (NCI) can be followed below.

This is part of a sample that, as a whole, favours compounds with a hit. Of some 79,000 tested, about 15% had one in any assay. Unmarked numbers belong to inactive results. Calls of active or inactive are those of the source. No stated cut-off is given here; in the data, active means growth inhibition above about 70%; inactive means the rest.

Assay [1] is described as follows: NCI Yeast Anticancer Drug Screen. Data for the rad50 strain (AID 155).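 Further: 0% = growth of vehicle-only cultures of the same strain.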 The settings on record: S. cerevisiae rad50 strain growth inhibition, hits give high values. The method in brief: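 Readout: growth inhibition relative to vehicle-treated cultures. Compound exposure was carried out in a genetically defined yeast strain deficient in DNA damage repair.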
The nature of assay [2]: NCI Yeast Anticancer Drug Screen. Data for the mec2-1 strain (AID 157). The note with it: S. cerevisiae mec2-1 strain, hits give high values. The method in brief:
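Cells of the genetically defined mec2-1 yeast strain are incubated with test compound. Inhibition of growth is calculated against vehicle-treated controls.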

Assay [3] is described as follows: NCI Yeast Anticancer Drug Screen. Data for the sgs1 mgt1 strain (AID 161).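 Further: 0% = growth of cultures given vehicle only.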 The settings on record: S. cerevisiae sgs1 mgt1 strain, hits give high values. The method in brief:
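Mutant yeast exposed to compound; growth scored against vehicle-only wells.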

Assay [4] in a line: NCI Yeast Anticancer Drug Screen. Data for the cln2 rad14 strain (AID 165).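 Further: 0% = growth equal to vehicle treated cultures.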 The settings on record: S. cerevisiae cln2 rad14 strain, hits give high values. In a few lines: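 The screen exposed genetically defined yeast (cln2 rad14) to test compounds and scored growth inhibition relative to vehicle-treated controls.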
A short description of assay [5]: NCI Yeast Anticancer Drug Screen. Data for the bub3 strain (AID 167). The note with it: S. cerevisiae bub3 mutant strain, hits give high values. The method in brief: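 Readout: yeast growth inhibition, expressed relative to vehicle-only wells. The test organism is a mutant strain from a panel with lesions in DNA repair or checkpoint genes.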
Assay [6] can be described thus: NCI Yeast Anticancer Drug Screen. Data for the mlh1 rad18 strain (AID 175). The settings on record: S. cerevisiae mlh1 rad18 strain growth inhibition, hits give high values. The method in brief: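 Compound-treated yeast growth, normalised to vehicle controls. Strain bears defined DNA repair mutations.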
The mark [7] stands for this setting: at 5.0 µM (retest, dose inferred, filed as 0.5).
Where [8] appears, read: at 50.0 µM (retest, dose inferred, filed as 5.0).

Consider `C=CCN1C(=O)NC(=O)/C(=C/c2c3ccccc3cc3ccccc23)C1=O`, for which the growth inhibition in assay [1] (setting [7]) was 58%; in assay [1] (setting [8]), 98% (active); in assay [1] (at 50.0 µM) it was 69.2%; in assay [2] (setting [7]), 85% (active); in assay [2] (setting [8]), 98% (active); in assay [2] (at 50.0 µM), 47.7%. The growth inhibition was 66% in assay [3] (setting [7]); 99% (active) in assay [3] (setting [8]); 82.2% (active) in assay [3] (at 50.0 µM); 48% in assay [4] (setting [7]); 98% (active) in assay [4] (setting [8]); -22.6% in assay [4] (at 50.0 µM). The growth inhibition was 83% (active) in assay [5] (setting [7]); 96% (active) in assay [5] (setting [8]); 88% (active) in assay [5] (at 50.0 µM); 79% (active) in assay [6] (setting [7]); 99% (active) in assay [6] (setting [8]); 85% (active) in assay [6] (at 50.0 µM).
As for `O=C1CCC[N]1[Hg][N]1CCCC1=O`, the growth inhibition in assay [1] (setting [7]) is 44%; in assay [1] (setting [8]), 46%; in assay [1] (at 50.0 µM), 93.2% (active); in assay [2] (setting [7]), 40%; in assay [2] (setting [8]), 51%; in assay [2] (at 50.0 µM), 94.6% (active). The growth inhibition in assay [3] (setting [7]) was 99% (active); in assay [3] (setting [8]) it was 99% (active); in assay [3] (at 50.0 µM), 94.2% (active); in assay [4] (setting [7]), 66%; in assay [4] (setting [8]) it was 97% (active); in assay [4] (at 50.0 µM) it was 92% (active). Moreover, the growth inhibition is 99% (active) in assay [5] (setting [7]); 98% (active) in assay [5] (setting [8]); 93.8% (active) in assay [5] (at 50.0 µM); 33% in assay [6] (setting [7]); 51% in assay [6] (setting [8]); 92.8% (active) in assay [6] (at 50.0 µM).
For the compound `CCCCN(CC)CC(C(C)=O)c1c(O)c2ccccc2oc1=O` (configuration not stated), the growth inhibition was 8% in assay [1] (setting [7]); 22% in assay [1] (setting [8]); 66.8% in assay [1] (at 50.0 µM); 4% in assay [2] (setting [7]); 28% in assay [2] (setting [8]); 48.2% in assay [2] (at 50.0 µM). Also, the growth inhibition in assay [3] (setting [7]) was 0%; in assay [3] (setting [8]), 65%; in assay [3] (at 50.0 µM), 60.5%; in assay [4] (setting [7]), 15%; in assay [4] (setting [8]), 59%; in assay [4] (at 50.0 µM), 45.2%. Further, the growth inhibition was 21% in assay [5] (setting [7]); 73% (active) in assay [5] (setting [8]); 59% in assay [5] (at 50.0 µM); -13% in assay [6] (setting [7]); 34% in assay [6] (setting [8]); 42.9% in assay [6] (at 50.0 µM).
`COC1=CC2=CCC3C(CCC4(C)C3CCC4(C)OC(C)=O)C2(C)CC1` (configuration not stated): the growth inhibition in assay [1] (setting [7]) is -2%; in assay [1] (setting [8]), 66%; in assay [1] (at 50.0 µM) it was 51.4%; in assay [2] (setting [7]) it was 2%; in assay [2] (setting [8]), 43%; in assay [2] (at 50.0 µM) it was 36.5%. Further, the growth inhibition is 0% in assay [3] (setting [7]); 82% (active) in assay [3] (setting [8]); 56.4% in assay [3] (at 50.0 µM); 0% in assay [4] (setting [7]); 35% in assay [4] (setting [8]); 30.6% in assay [4] (at 50.0 µM). Also, the growth inhibition in assay [5] (setting [7]) is -12%; in assay [5] (setting [8]) it was 24%; in assay [5] (at 50.0 µM), 76.6% (active); in assay [6] (setting [7]) it was -2%; in assay [6] (setting [8]), 76% (active); in assay [6] (at 50.0 µM), 55.5%.
With `[C-]#[O+].[C-]#[O+].[Ir].[O-]c1ccc2ccccc2c1N=Nc1ccccc1`, the growth inhibition in assay [1] (setting [7]) was -4%; in assay [1] (setting [8]), -4%; in assay [1] (at 50.0 µM), 74.5% (active); in assay [2] (setting [7]) it was -11%; in assay [2] (setting [8]), -11%; in assay [2] (at 50.0 µM) it was 69.5%. The growth inhibition in assay [3] (setting [7]) is 15%; in assay [3] (setting [8]), 15%; in assay [3] (at 50.0 µM), 62.1%; in assay [4] (setting [7]), -2%; in assay [4] (setting [8]), -2%; in assay [4] (at 50.0 µM), 50.7%. Besides, the growth inhibition in assay [5] (setting [7]) was -20%; in assay [5] (setting [8]), -20%; in assay [5] (at 50.0 µM), 55.1%; in assay [6] (setting [7]), -18%; in assay [6] (setting [8]), -18%; in assay [6] (at 50.0 µM), 69.5%.
`O=C([O][Hg][CH2]C1CC(O)CC([CH2][Hg][O]C(=O)c2ccccc2)O1)c1ccccc1` (configuration not stated): the growth inhibition was 98% (active) in assay [1] (setting [7]); 98% (active) in assay [1] (setting [8]); 99% (active) in assay [1] (at 50.0 µM); 98% (active) in assay [2] (setting [7]); 99% (active) in assay [2] (setting [8]); 99.2% (active) in assay [2] (at 50.0 µM). The growth inhibition in assay [3] (setting [7]) was 99% (active); in assay [3] (setting [8]) it was 99% (active); in assay [3] (at 50.0 µM), 99.3% (active); in assay [4] (setting [7]) it was 96% (active); in assay [4] (setting [8]), 97% (active); in assay [4] (at 50.0 µM) it was 97.4% (active). Also, the growth inhibition in assay [5] (setting [7]) is 97% (active); in assay [5] (setting [8]), 99% (active); in assay [5] (at 50.0 µM) it was 98.5% (active); in assay [6] (setting [7]) it was 99% (active); in assay [6] (setting [8]), 99% (active); in assay [6] (at 50.0 µM) it was 98.6% (active).
Turning to `CCOP(=O)(OCC)/C(C#N)=C/c1cccc(Br)c1`, the growth inhibition in assay [1] (setting [7]) was 19%; in assay [1] (setting [8]), 88% (active); in assay [1] (at 50.0 µM) it was 88.2% (active); in assay [2] (setting [7]), -4%; in assay [2] (setting [8]) it was 90% (active); in assay [2] (at 50.0 µM), 87.2% (active). Besides, the growth inhibition in assay [3] (setting [7]) is 3%; in assay [3] (setting [8]) it was 94% (active); in assay [3] (at 50.0 µM), 85.3% (active); in assay [4] (setting [7]) it was 24%; in assay [4] (setting [8]) it was 91% (active); in assay [4] (at 50.0 µM), 72.2% (active). The growth inhibition in assay [5] (setting [7]) was 5%; in assay [5] (setting [8]), 92% (active); in assay [5] (at 50.0 µM) it was 75.2% (active); in assay [6] (setting [7]), -3%; in assay [6] (setting [8]) it was 94% (active); in assay [6] (at 50.0 µM), 85.8% (active).
For the compound `CC(C)(C)CC(C)(C)c1ccc(O)cc1`, the growth inhibition is -11% in assay [1] (setting [7]); 99% (active) in assay [1] (setting [8]); 99.7% (active) in assay [1] (at 50.0 µM); -12% in assay [2] (setting [7]); 99% (active) in assay [2] (setting [8]); 99.7% (active) in assay [2] (at 50.0 µM). In addition, the growth inhibition in assay [3] (setting [7]) was -6%; in assay [3] (setting [8]), 98% (active); in assay [3] (at 50.0 µM), 99.8% (active); in assay [4] (setting [7]), -7%; in assay [4] (setting [8]) it was 99% (active); in assay [4] (at 50.0 µM), 99.5% (active). In addition, the growth inhibition in assay [5] (setting [7]) was -22%; in assay [5] (setting [8]), 98% (active); in assay [5] (at 50.0 µM) it was 98.5% (active); in assay [6] (setting [7]) it was -9%; in assay [6] (setting [8]), 99% (active); in assay [6] (at 50.0 µM), 99.6% (active).
Turning to `Nc1c(Br)cc(Br)c2c1C(=O)c1ccccc1C2=O`, the growth inhibition in assay [1] (setting [7]) is 5%; in assay [1] (setting [8]), -1%; in assay [1] (at 50.0 µM), -10.6%; in assay [2] (setting [7]), 2%; in assay [2] (setting [8]), 0%; in assay [2] (at 50.0 µM) it was -9.45%. In addition, the growth inhibition in assay [3] (setting [7]) is 3%; in assay [3] (setting [8]) it was 0%; in assay [3] (at 50.0 µM) it was 11.6%; in assay [4] (setting [7]), 0%; in assay [4] (setting [8]), 3%; in assay [4] (at 50.0 µM), 41.9%. The growth inhibition in assay [5] (setting [7]) was 1%; in assay [5] (setting [8]), 4%; in assay [5] (at 50.0 µM) it was 7.65%; in assay [6] (setting [7]), 9%; in assay [6] (setting [8]), -1%; in assay [6] (at 50.0 µM) it was 4.5%.
